The results in this text go back to PubChem BioAssay (Tox21).

For test [1], the target named is Estrogen receptor (Homo sapiens) (UniProt P03372). The experiment in a line: qHTS assay to identify small molecule antagonists of the estrogen receptor alpha (ER-alpha) signaling pathway using the BG1 cell line in the presence of 0.1 nM 17-beta-estradiol (AID 1259244). Further: nearly all actives have a fitted effect of over 50% in size. Further: potency means the concentration at half of the fitted maximal effect. The method, boiled down: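 After 5 days in hormone-depleted medium (charcoal-stripped serum, no phenol red), VM7Luc4E2 cells were seeded, incubated 24 h, then co-treated with compound and 0.1 nM (final) estradiol for 22 h before luminescence detection.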
(In general: In qHTS, concentration-response curves come from the screen itself.)

A short description of test [2]: qHTS assay to identify small molecule HDAC inhibitors (AID 1259364). Further: nearly all actives have a fitted effect of over 45% in size. Further: potency means the concentration at half of the fitted maximal effect. The method, boiled down: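 Homogeneous cell-based luminescent assay of endogenous class I/II HDAC activity; HCT-116 cells, 2 h compound exposure, 30 min HDAC-Glo development at RT.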
A short description of test [3]: qHTS assay to identify small molecule HDAC inhibitors - cell viability counter screen (AID 1259365). Further: series mostly up to about 92 µM; nearly all actives have a fitted effect of over 50% in size. The method, boiled down:
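Cytotoxicity was gauged in wild-type HCT-116 cells after a brief 2hr treatment with DMSO-dissolved compounds at 37C and 5% CO2, using CellTiter-Glo luminescence developed for 30min at room temperature.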

Test [4] is described as follows: qHTS assay to identify small molecule agonists of the sonic hedgehog signaling (Shh) pathway - cell viability counter screen (AID 1259366). Further: nearly all actives have a fitted effect of over 50% in size. Further: potency means the concentration at half of the fitted maximal effect. In outline: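 Stable Gli1-Luc NIH/3T3 clone, 2,000 cells/well. Compound exposure 24hr at 37C. Read-out: CellTiter-Fluor fluorescence.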
A short description of test [5]: qHTS assay to identify small molecule antagonists of the sonic hedgehog signaling (Shh) pathway - cell viability counter screen (AID 1259367). Further: nearly all actives have a fitted effect of over 55% in size. Further: potency means the concentration at half of the fitted maximal effect. In outline: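 Using CellTiter-Fluor, viability of Gli1-Luc reporter 3T3 cells is read by fluorescence in the wells used for the Shh luciferase assay. Treatment lasts 23 hr with conditioned medium, then reagent 1 hr at 37C.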

A short description of test [6]: qHTS assay to identify small molecule agonists of the sonic hedgehog signaling (Shh) pathway (AID 1259368; calls by dose curve;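 further: NIH/3T3-derived 3T3Gli1-Luc cells carrying a stable Gli1-driven firefly luciferase reporter; series mostly up to about 92 µM; nearly all actives have a fitted effect of over 15% in size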). In outline:
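Steps: seed 3T3 Gli1-Luc cells, incubate 4 hr at 37 C, pin-transfer compounds in DMSO alongside a positive control, incubate 24 hr, add luciferase detection reagent, wait 30 min at room temperature, read luminescence.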

The nature of test [7]: qHTS assay to identify small molecule antagonists of the sonic hedgehog signaling (Shh) pathway (AID 1259369; calls by dose curve; further: nearly all actives have a fitted effect of over 45% in size; further: potency means the concentration at half of the fitted maximal effect). In outline: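 Inhibition of Shh signalling is measured as reduced Gli1-response-element firefly luciferase output in an NIH/3T3-derived stable reporter clone stimulated with conditioned medium for 24hr.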
Test [8] can be described thus: qHTS assay to identify small molecule phospholipidosis (PLD) inducers (AID 1259344; active means well fitted curve in the direction sought with a large enough effect; an effect the other way counts as inactive or inconclusive). In outline:
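Fluorescent phospholipid staining (LipidTOX Red) measured by automated microscopy in fixed HepG2 cells after 24 h treatment; nuclei counterstained with Hoechst 33342; amiodarone as reference inducer.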

For test [9], the target named is Estrogen receptor beta (Homo sapiens) (UniProt Q92731). The experiment in a line: qHTS assay to identify small molecule agonists of the estrogen receptor beta (ER-beta) signaling pathway (AID 1259377; active means well fitted activation curve with a large enough effect in the signal ratio in the repeat runs, not every such curve was filed as active; the % refers to the signal ratio). In outline: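 Measured by fluorescence intensity from a B/G FRET beta-lactamase substrate (2 h, room temperature) in ER-beta-UAS-bla HEK293T cells treated with DMSO-dissolved compounds for 16 hr at 37C and 5% CO2.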

Where “and” joins values, the source holds several entries; their conditions need not be identical. Equal entries are not always repeated. Records with an inconclusive call do not appear. Some structures have more than one record in an assay (separate samples or runs), and their calls can disagree. Calls of active or inactive are those of the source. Unless noted, the call rests on the fitted dose curve; in most records, active means well fitted curve in the direction sought with a large enough effect in the repeat runs; inconclusive means weak or mixed curves; inactive means no such curve, though single readings can be large; an effect the other way counts as inactive or inconclusive.

Estrogen receptor beta (Homo sapiens), sequence (Q92731 whole entry, looked up): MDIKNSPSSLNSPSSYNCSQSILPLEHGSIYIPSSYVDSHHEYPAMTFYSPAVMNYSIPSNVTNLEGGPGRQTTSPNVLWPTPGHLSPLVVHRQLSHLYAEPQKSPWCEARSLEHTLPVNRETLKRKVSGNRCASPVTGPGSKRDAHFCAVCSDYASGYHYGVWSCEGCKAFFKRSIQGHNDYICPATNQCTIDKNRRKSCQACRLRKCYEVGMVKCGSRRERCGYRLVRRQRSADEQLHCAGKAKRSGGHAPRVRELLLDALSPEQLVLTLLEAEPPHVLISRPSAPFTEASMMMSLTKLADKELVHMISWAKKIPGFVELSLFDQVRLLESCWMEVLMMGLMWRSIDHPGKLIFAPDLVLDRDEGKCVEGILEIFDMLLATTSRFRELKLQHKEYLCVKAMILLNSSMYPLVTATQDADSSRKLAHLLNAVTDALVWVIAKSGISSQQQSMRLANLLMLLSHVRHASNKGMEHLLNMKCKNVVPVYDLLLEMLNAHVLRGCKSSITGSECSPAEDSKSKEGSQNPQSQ
Estrogen receptor (Homo sapiens), sequence (P03372 whole entry, looked up): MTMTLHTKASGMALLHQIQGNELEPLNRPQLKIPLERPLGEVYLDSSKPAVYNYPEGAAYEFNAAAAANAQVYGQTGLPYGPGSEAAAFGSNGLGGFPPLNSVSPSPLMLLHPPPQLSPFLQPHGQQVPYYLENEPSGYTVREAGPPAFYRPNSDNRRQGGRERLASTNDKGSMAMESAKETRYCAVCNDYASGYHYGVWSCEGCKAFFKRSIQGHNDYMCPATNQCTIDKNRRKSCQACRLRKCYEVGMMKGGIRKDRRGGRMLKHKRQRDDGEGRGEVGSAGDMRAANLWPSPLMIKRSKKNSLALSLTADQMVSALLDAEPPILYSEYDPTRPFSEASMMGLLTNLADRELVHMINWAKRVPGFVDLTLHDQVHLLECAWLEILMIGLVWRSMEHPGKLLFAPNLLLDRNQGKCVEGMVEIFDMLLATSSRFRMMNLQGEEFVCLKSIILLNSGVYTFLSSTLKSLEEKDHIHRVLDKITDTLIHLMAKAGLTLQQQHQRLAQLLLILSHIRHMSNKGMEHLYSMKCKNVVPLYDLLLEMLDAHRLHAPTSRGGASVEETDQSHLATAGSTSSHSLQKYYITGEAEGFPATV

In the case of `CC(=O)O[C@]1(C(C)=O)CC[C@H]2[C@@H]3C[C@H](C)C4=CC(=O)CC[C@]4(C)[C@H]3CC[C@@]21C`, the Potency entry in test [1], in test [2], in [3], in [4], in [5] and in test [6] was “inactive” each time. Moreover, the Potency in [7] is 19.3 µM (active).
Regarding `NCCCCCC(=O)O`, the Potency entry in test [1], in test [8], in [2], in test [3], in test [4] and in test [5] was “inactive” each time. The Potency entry in test [6] and in test [7] was “inactive” in each case.
As to `CCCCC/C=C/CC1CC(=O)OC1=O` (stereo unspecified), the Potency result in test [1], in test [2], in test [3], in [4], in test [5] and in test [6] was “inactive” throughout. Besides, in test [7], the Potency entry was “inactive”.
For the molecule `O=C(Nc1ccccc1SSc1ccccc1NC(=O)c1ccccc1)c1ccccc1`, the Potency in test [1] is 27.4 µM (active) and inactive; in test [2], 27.4 µM (active) and 19.3 µM (active); in test [4], 13.8 µM (active) and 13.7 µM (active); in test [5] it was 13.8 µM (active) and 12.2 µM (active); in test [7], 4.88 µM (active) and 5.45 µM (active). Besides, the Potency entry in test [3] and in test [6] was “inactive” each time.
For `Clc1ccc2c(c1)C(N1CCNCC1)=Nc1ccccc1O2`, the Potency entry in test [1], in [8], in [2], in test [3], in test [5] and in test [6] was “inactive” throughout. Besides, the Potency entry in test [7] is “inactive”. Further, the Potency in test [4] is 24.3 µM (active) and 13.3 µM (active). In test [9], the molecule was classed as inactive.
Take `Cc1scc2c1N(C(=O)CN1CCN(C)CC1)c1ccccc1NC2=O`: the Potency result in test [1], in [8], in [2], in test [3], in test [4] and in [5] was “inactive” in each case. Moreover, the Potency entry in test [6] and in [7] was “inactive” in each case. Moreover, the result in [9] was inactive.
As for `Cc1cc(C2(c3cc(C)c(O)cc3C)OS(=O)(=O)c3ccccc32)c(C)cc1O`, the Potency result in test [1], in [2], in test [3], in test [6] and in test [7] was “inactive” in each case. Further, the Potency was 24.3 µM (active) and 12.2 µM (active) in test [4]; 27.3 µM (active) and 13.7 µM (active) in test [5].
With `Nc1nc2ccccc2[nH]1`, the Potency entry in test [1], in [2], in [3], in [4], in [5] and in test [6] was “inactive” in each case. Moreover, the Potency entry in test [7] is “inactive”.
With `O=C(O)c1cccc(C(=O)O)c1`, the Potency result in [1], in [2], in [3], in [4], in [5] and in test [6] was “inactive” each time. In addition, the Potency entry in [7] was “inactive”.
For the molecule `CC(C)CCCCCCc1ccc(O)cc1`, the Potency in [1] is 5.54 µM (active) and inactive; in test [4], 62.2 µM (active); in test [5], 55.4 µM (active) and inactive; in [7] it was 24.8 µM (active) and inactive. Moreover, the Potency entry in [8], in test [2] and in test [6] was “inactive” each time. Also, in test [9], the outcome was inactive.
For `c1ccc2c(c1)CCCC2C1=NCCN1` (stereo unspecified), the Potency entry in [1], in test [2], in test [3], in test [4], in test [5] and in test [6] was “inactive” in each case.
For the molecule `O=c1n(CC2CO2)c(=O)n(CC2CO2)c(=O)n1CC1CO1` (stereo unspecified), the Potency result in test [1], in test [2], in test [3] and in test [6] was “inactive” each time. The Potency in test [4] is 61.1 µM (active); in test [5], 30.5 µM (active) and 48.6 µM (active); in [7], 963 nM (active) and 3.06 µM (active). Also, the outcome in [9] was inactive.
In the case of `c1ccc2c(c1)-c1cccc3c1c-2cc1ccccc13`, the Potency result in test [1], in [2], in test [3], in test [4], in test [5] and in test [6] was “inactive” throughout. Further, the Potency entry in [7] was “inactive and 545 nM (active)”.
Regarding `CC(C)(c1ccccc1)c1ccc(Nc2ccc(C(C)(C)c3ccccc3)cc2)cc1`, the Potency entry in test [1], in test [2], in [3], in test [4], in [5] and in test [6] was “inactive” throughout. Moreover, the Potency result in test [7] is “inactive”.
Turning to `O=C1Nc2ccccc2C1(c1ccc(O)cc1)c1ccc(O)cc1`, the Potency in [1] is 486 nM (active) and 237 nM (active); in test [4], 27.3 µM (active) and 9.44 µM (active); in test [5], 48.6 µM (active); in test [7], 34.4 µM (active). Further, the Potency entry in test [2], in test [3] and in test [6] was “inactive” each time. Moreover, the result in [9] was inactive.
As to `O=C(O)CP(=O)(O)O`, the Potency entry in [1], in test [2], in [3], in test [4], in [5] and in test [6] was “inactive” each time. Further, the Potency entry in test [7] is “inactive”.
Regarding `O=C(Oc1ccccc1)c1ccccc1O`, the Potency result in [1], in test [3], in [4], in [5] and in test [6] was “inactive” in each case. Also, in test [7], the Potency entry was “inactive and 54.5 µM (active)”.
Regarding `OCCN1CCNCC1`, the Potency entry in [1], in test [2], in test [3], in [4], in test [5] and in test [6] was “inactive” throughout. The Potency entry in test [7] was “inactive”. Besides, the outcome in test [9] was inactive.
On to `Cc1cccc([N+](=O)[O-])c1C(=O)O`, for which the Potency result in test [1], in test [2], in test [3], in test [4], in test [5] and in test [6] was “inactive” each time. The Potency result in test [7] is “inactive”. For the same molecule, in test [9], the outcome was inactive.
With `NNCCc1ccccc1`, the Potency entry in test [8], in test [2], in test [3], in test [4], in test [5] and in test [7] was “inactive” throughout.
`CC(C)(C)NCC(O)c1cc(O)cc(O)c1` (stereo unspecified): the Potency entry in [8], in test [2], in test [3], in test [4], in test [5] and in test [6] was “inactive” in each case. Also, the Potency result in [7] is “inactive”.
Regarding `CCCCC(CC)COC(=O)CC(C(=O)OCC(CC)CCCC)S(=O)(=O)O` (stereo unspecified), the Potency result in test [1], in test [2], in [3], in test [5], in test [6] and in [7] was “inactive” in each case. Further, the call in test [9] was inactive.
